# This is a sample that favours compounds with a hit; in the whole collection about 12% have one here.
# HP1b chromo inh: HP1-beta chromodomain-methylated histone interaction inhibition; AID 540317; AlphaScreen HP1-beta / biotin-H3K9me3 peptide binding; P83916; Potency, µM (doses to about 114 µM), for inactives: at the top dose activity change, negative = inhibition, hits mostly inhibitors; 390,000 tested, 0.56% active; note: nearly all actives have a fitted effect of over 70% in size
# Target sequence (P83916 whole entry, looked up): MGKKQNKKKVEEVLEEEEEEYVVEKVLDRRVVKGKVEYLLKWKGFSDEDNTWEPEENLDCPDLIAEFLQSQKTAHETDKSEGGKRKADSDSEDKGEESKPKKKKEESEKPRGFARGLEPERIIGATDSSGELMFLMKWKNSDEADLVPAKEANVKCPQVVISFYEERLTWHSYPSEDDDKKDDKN
#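 Compound inhibition of the preformed complex between 50 nM HP1-beta and 50 nM biotinylated H3K9me3 peptide was read by AlphaScreen. Buffer was PBS pH 7.4 with 0.01% Tween-20. Incubations ran 30 min at room temperature, with 10 ug/mL donor/acceptor beads.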
# G9a inh: G9a (human) methyltransferase inhibition. Q96KQ7. G9a H3K9 monomethylation, AlphaScreen, 2 h. Potency, µM (highest dose often 102 µM), without a hit: at the highest dose activity, negative = inhibition, usual class: inhibitors. 350,000 tested, 8.8% active. AID 504332; note: % is set by controls: 0 for no effect and ±100 for the full control effect; nearly all actives have a fitted effect of over 75% in size
# Target sequence (Q96KQ7 913-1193 limits assumed): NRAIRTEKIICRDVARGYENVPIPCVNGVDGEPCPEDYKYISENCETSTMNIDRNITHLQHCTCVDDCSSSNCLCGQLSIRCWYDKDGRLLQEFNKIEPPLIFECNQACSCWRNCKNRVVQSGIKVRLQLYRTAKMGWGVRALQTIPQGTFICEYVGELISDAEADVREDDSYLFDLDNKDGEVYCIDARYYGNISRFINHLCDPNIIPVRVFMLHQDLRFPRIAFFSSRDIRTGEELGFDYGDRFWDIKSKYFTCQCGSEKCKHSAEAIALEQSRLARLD
#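 Readings reflect AlphaScreen signal from monomethyl-H3K9 antibody detection. HMT at 20 nM; substrate b-H3K9 500 nM; cofactor SAM 20 uM; 2 h RT reaction; compounds tested as titrations in qHTS with 15 min preincubation.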
# Sfp PPTase inh: inhibitors of Bacillus subtilis Sfp phosphopantetheinyl transferase | Q9F4F7 | Biochemical Sfp PPTase activity, qHTS | Potency, µM, inactives show largest response in the series, negative = inhibition, actives largely listed as inhibitors | 310,000 tested, 3.5% active | AID 1490;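 note: the enzyme is Sfp with the accession as filed and its product quenches rhodamine fluorescence; 0% = enzyme reaction without inhibitor and -100% = no enzyme wells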
#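 With Hepes-Na pH 7.6 buffer containing 10 mM MgCl2, Sfp (15 nM) modified BHQ-2-YbbR (12.5 uM) using rhodamine-CoA (5 uM). Two reads 30 minutes apart at 525/598 nm yielded each well's rate.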
# JMJD2A Tudor: blocks the human JMJD2A Tudor domain; Potency, µM (titrated, usually from 114 µM), inactives show at the highest dose activity change, negative = inhibition, actives largely listed as inhibitors; AID 504339; 390,000 tested, 4.4% active; AlphaScreen JMJD2A-Tudor / H3K4me3 peptide binding; note: % is set by controls: 0 for no effect and ±100 for the full control effect; nearly all actives have a fitted effect of over 50% in size
# L3MBTL1 block: blocks human L3MBTL1. Q9Y468. AlphaScreen L3MBTL1–H3K9me1 peptide binding. Potency, µM (doses to about 57.1 µM), inactives show at the top dose activity, negative = inhibition, actives largely listed as inhibitors. 230,000 tested, 0.66% active. AID 485360; note: % is set by controls: 0 for no effect and ±100 for the full control effect; nearly all actives have a fitted effect of over 60% in size
#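 L3MBTL1 50 nM + b-AHA-H3(1-15)K9me1 75 nM, 30 min RT; compound added, 30 min RT; streptavidin donor/Ni-chelate acceptor beads 10 ug/mL each final, 30 min RT dark; AlphaScreen read.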
# BAZ2B block: blocks human BAZ2B; AlphaScreen BAZ2B-H3K14Ac peptide displacement; 360,000 tested, 4.4% active; Potency, µM (series often up to 114 µM), without a hit: top-dose activity change, negative = inhibition, usual class: inhibitors; Q9UIF8; note: % is set by controls: 0 for no effect and ±100 for the full control effect; nearly all actives have a fitted effect of over 60% in size
#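 BAZ2B 50 nM plus b-H3(5-23)K14Ac 50 nM, PBS pH 7.4/0.01% Tween-20, 30 min RT; compound added (max 110 uM), 30 min RT; streptavidin donor/Ni-chelate acceptor beads 10 ug/mL final, 20 min dark; AlphaScreen read.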
# The depositor's hits bear a star; ? = inconclusive; . = no result shown; [ ] = another dose, or the depositor's remark. Calls come from the whole dose curve; as a rule, active = well fitted curve in the direction sought with a large enough effect; inconclusive = small, poorly fitted or top-dose-only effect, or another doubt; inactive = no such curve, though single readings can be large; an effect the other way counts as inactive or inconclusive. Potency is the fitted concentration of half-maximal effect.
SMILES,HP1b chromo inh,G9a inh,Sfp PPTase inh,JMJD2A Tudor,L3MBTL1 block,BAZ2B block
Oc1ccc(/C(Cc2ccccn2)=N\Nc2ccccc2)c(O)c1,-28%,4µM*,-10%,?,.,32µM*
CN1CCN(Cc2coc3c(Cl)cc(Cl)cc3c2=O)CC1,?,25µM*,50µM*,8.9µM*,-1%,50µM*
CCCC(=O)n1nc(-c2ccco2)nc1SCc1ccccc1,29%,22%,50µM*,41%,11%,87%
O=C1Nc2ccccc2OC1CC(=O)N1CCN(c2cccc(C(F)(F)F)c2)CC1 (stereo not given),29%,35µM*,-16%,-24%,.,-3%
CCCCn1c(C2CC(=O)N(c3ccc(OCC)cc3)C2)nc2ccccc21 (stereo not given),24%,-29%[59 µM],.,-2%,.,-11%
COc1cc(C(c2c(C)[nH][nH]c2=O)c2c(C)[nH][nH]c2=O)ccc1OS(=O)(=O)c1ccc(C)cc1,21%,2.8µM*,-7%,-29%,.,-26%
Cc1ccc2[nH]c(=O)c(CN(Cc3ccco3)C(=O)c3cccs3)cc2c1,.,5%[59 µM],7%,.,1%,3%
CCC(=O)N1CCc2cc(S(=O)(=O)NCCC(=O)Nc3ccc(N(CC)CC)cc3C)ccc21,-14%,10µM*,.,?,.,.
O=C(/C=C/c1ccc(Cl)cc1Cl)c1ccc[nH]1,6%,-38%,7%,-33%,?,-31%
O=C1CC(NNc2ccccc2)C(=O)N1c1ccccc1 (stereo not given),5%,8.9µM*,1%,-33%,-1%,-17%
COc1ccc(CC2C(=O)OC(C)(C)OC2=O)cc1,16%,40µM*,15%,35µM*,-1%,-8%
Cc1ccc([N+](=O)[O-])cc1S(=O)(=O)N1CCC(C)CC1,?,56µM*,-1%,-14%[11.4 µM],-17%,-31%
COc1ccccc1C(=O)Nc1ccccc1OCc1cc(=O)n2c(C)csc2n1,35%,2%[59 µM],.,-20%,.,-2%
Cc1ccc(S(=O)(=O)N2CCc3cc(C(=O)Nc4c(F)cccc4F)ccc32)cc1,19%,-8%[59 µM],.,-15%,.,-14%
COc1ccc(COC(=O)N/N=C2/C[C@@H](O)[C@@H](O)[C@@H]3[C@@H]4C(=O)N(C[C@@H]5CCCO5)C(=O)[C@H]4CC[C@@H]23)cc1,.,.,-14%,.,.,.
COc1ccc(CCCc2nnc(SCC(=O)Nc3nccs3)n2C)cc1C,36%,5%[12.7 µM],-8%,-10%,2%[11.4 µM],16%
O=C(Nc1ccc2nccnc2c1)N1CCCCCC1,65%,.,.,-11%,.,.
CCOc1ccc(C2NC(=O)c3sc(=S)n(-c4ccccc4)c3N2)cc1 (stereo not given),20%,32µM*,?,-28%,3%,?
COc1ccc(-n2nc(C(=O)NCC(=O)Nc3cccc(Cl)c3)c3ccccc3c2=O)cc1OC,10%,8%,56µM*,-33%,.,3%
O=C(Cn1nnc(-c2ccccc2)n1)N=Nc1c(O)[nH]c2ccccc12,14%,-1%[59 µM],89µM*,-16%,.,-3%
c1ccc(Nc2ncnc3sccc23)cc1,9%,-9%,-5%,-5%,.,1%
CCOC(=O)C1(CCOc2ccccc2)CCN(Cc2ccncc2)CC1,18%[57 µM],.,45µM*,-20%,-6%,?
Nc1ccn([C@@H]2O[C@H](CO)[C@H](O)C2(F)F)c(=O)n1,.,8%[12.7 µM],-16%,.,.,.
CC(C)COC(=O)Nc1nnc(Cc2ccccc2)s1,-4%,-12%,11%,18µM*,4%,-6%
CC1=CC(C)(C)Nc2ccc(C)cc21,7%,45µM*,45µM*,?,-3%,50µM*
SMILES,HP1b chromo inh,G9a inh,Sfp PPTase inh,JMJD2A Tudor,L3MBTL1 block,BAZ2B block
COc1ccc(C2CC(=O)Nc3c2c(=O)n(C)c2nc4ccccc4n32)cc1 (stereo not given),?,3%[59 µM],.,-1%,.,-16%
COC(=O)c1sc(NC(=S)NC(=O)c2ccccc2)nc1C,16%,9%[59 µM],-5%,-10%,-12%,0%
COc1ccc(CCn2c(=S)[nH]c(=O)c3[nH]cnc32)cc1OC,53%,.,.,-7%,.,.
Cc1ccc(S(=O)(=O)Nc2ccc(N(C)C)cc2)cc1,?,-148%[59 µM],-1%,56µM*,-3%,35µM*
Cc1ccc(S(=O)(=O)N/N=C/c2ccc(O)c(O)c2)cc1[N+](=O)[O-],-18%,35µM*,?,?,-9%,-35%
Cn1c(=O)c2c(ncn2CC(=O)N/N=C/C(Cl)=C/c2ccccc2)n(C)c1=O,-4%,19%[59 µM],2%,-29%,9%,-24%
CCN(CC)CC(=O)Nc1ccc2c(c1)N(C(=O)CN(CC)CC)c1ccccc1CC2,33%,56µM*,-3%,-14%,.,1%
CC(C)c1ccc(N=Cc2c(O)c3ccccc3oc2=O)cc1,83%,4%,45µM*,43%,.,34%
NC(=S)N/N=C1\CC(c2ccc3c(c2)OCCO3)Oc2ccc(F)cc21 (stereo not given),-4%,7%,8%,-17%,-7%,-19%
CCN1C(=NCCc2c[nH]c3ccccc23)N[C@@H](c2ccccc2)[C@H](C(=O)OC)[C@H]1C,1%,79µM*,-3%,?,-4%,?
COc1ccc(N(CCOc2ccccc2)S(=O)(=O)c2ccccc2)cc1,80%,9%[12.7 µM],.,17%,26%,25%
CCc1ccc2oc(C(=O)Nc3cc(C)ccc3C)cc(=O)c2c1,40%,7%[59 µM],.,-3%,.,0%
C/C(=N\Nc1cccc(Cl)c1)C1(C)N(O)C(C)(C)C(c2ccco2)=[N+]1[O-] (stereo not given),28%,45µM*,8%,-27%,-18%,-34%
CCOc1ccc(-c2cc(OC(=O)c3ccc(F)cc3)c3c(C)oc(C)c3c(=O)c2)cc1,-9%,?,.,?,.,?
CCOc1ccccc1CNC(=O)Cn1nc(C)c2nn(-c3ccc(Cl)cc3)c(C)c2c1=O,24%[57 µM],9%[59 µM],.,-17%,.,2%
CC[C@H](C)[C@@H](NC(=O)O[C@@H]1C(=O)c2ccc(OC)cc2O[C@H]1c1ccc2c(c1)OCO2)C(=O)OC,.,.,10%,.,.,.
Cc1cc(O)c(C(C)C)cc1N=Cc1cc([N+](=O)[O-])ccc1O,15%,.,14µM*,-21%,7%,-11%
CC(OC(=O)c1cccc(S(=O)(=O)N2CCN(C)CC2)c1)C(=O)Nc1ccc(C(N)=O)cc1 (stereo not given),-14%,12%[59 µM],.,-19%,3%,0%
O=C(O)/C(=C\c1cccc(O)c1)c1ccc(S(=O)(=O)N2CCCC2)s1,23%,?,.,-20%,-26%,?
Cc1cnc(C(=O)Nc2nnc(C3CC3)s2)cn1,17%,5.6µM*,?,-7%,8%,?
COc1ccc2c(c1)c(=O)oc1cc(OCC(=O)NC3CC3)ccc12,4%,?,9%,-34%,8%[11.4 µM],?
CC1CCN(c2[nH]c(=S)c(C#N)c3c2CCCC3)CC1,32%,32µM*,32µM*,-6%,-6%,8%
